Only some compounds are listed: those with a hit (about 0.47% of all), similar ones and a draw of the others.
UDG counter = counter-screen for AID inhibitors: uracil-DNA glycosylase inhibition; FRET deamination/UDG coupled assay, UDG read, 4 h; Potency, µM (doses to about 115 µM), most hits filed as inhibitors; 91,000 compounds, 0.14% hits; AID 1347430; further: nearly all actives have a fitted effect of over 65% in size
AID inhibitor = activation induced cytidine deaminase inhibition; Q9GZX7; AID deamination FRET fluorescence, UDG-coupled, 4 h; Potency, µM (titrated, usually from 115 µM), usual class: inhibitors; 91,000 compounds, 0.32% hits; further: nearly all actives have a fitted effect of over 25% in size
Target sequence (Q9GZX7 whole entry, looked up): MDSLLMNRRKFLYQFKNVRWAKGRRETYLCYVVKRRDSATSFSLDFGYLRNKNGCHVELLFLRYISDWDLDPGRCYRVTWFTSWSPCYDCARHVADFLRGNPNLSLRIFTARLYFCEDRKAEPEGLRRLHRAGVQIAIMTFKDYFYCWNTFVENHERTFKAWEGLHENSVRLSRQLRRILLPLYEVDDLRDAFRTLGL
Each line names hits and unclear results; the compound was inactive in the other large screens. The call rests on the fitted dose curve; in most records, active means well fitted curve in the direction sought with a large enough effect; inconclusive means small, poorly fitted or top-dose-only effect, or another doubt; inactive means no such curve, though single readings can be large; an effect the other way counts as inactive or inconclusive.

CCCCOc1ccc(C(=O)NCCc2csc(-c3cccc(F)c3)n2)cc1	none
C(=N\Nc1cccc2cccnc12)/c1c[nH]c2ccccc12	none
Cc1oc(-c2cccc(Cl)c2)nc1CN1CCC(C(=O)NCCCN2CCN(c3ccccc3F)CC2)CC1	none
Cc1ccc(/C=C/C(=O)OC(C)C(=O)c2ccc(C)c(C)c2)o1 (stereo unspecified)	none
Cc1ccc(-c2cc(C(=O)Nc3ncccc3C)c3ccccc3n2)s1	none
Cc1cccc(Cn2c(=O)n3nc(-c4ccccc4)nc3c3ccccc32)c1	AID inhibitor 79µM
CCCC(C(=O)NC(C)C)c1ccccc1 (stereo unspecified)	none
Cc1ccc(C)c(N2CCN(C(=O)Cn3nc(Cc4cccnc4)c4ccccc4c3=O)CC2)c1	AID inhibitor 71µM
c1ccc2c(NC3CCCC3)ncnc2c1	none
CCCC(=O)N1CC(=O)Nc2ccc(Cl)cc2C1c1ccc(F)cc1 (stereo unspecified)	none
CC(=O)c1ccc(NC(=O)c2ccccc2SC(C)C)cc1	none
Cc1ccc(C)c(CSc2ccc3nnc(CCNS(=O)(=O)c4ccccc4)n3n2)c1	AID inhibitor inconclusive
Cc1ccc(C(=O)CCC(=O)CCC(=O)O)s1	none
CC(Oc1ccc(C(=O)c2ccccc2)cc1)C(=O)N1CCc2ccccc21 (stereo unspecified)	UDG counter 79µM
CCCN(CCC)CC(O)Cn1cc(/C=C/C(=O)c2ccc(C)cc2)c2ccccc21 (stereo unspecified)	AID inhibitor 35µM
Cc1cc(N(C)Cc2ccccc2)n2nc(-c3ccc(C(C)(C)C)cc3)nc2n1	AID inhibitor 35µM
COc1ccccc1CN1CCC(CNC(=O)c2cnn(-c3ccc(Cl)cc3)c2C2CCN(C(=O)OC(C)(C)C)CC2)CC1	UDG counter inconclusive, AID inhibitor 45µM
COc1ccc(NC(=O)CC2Nc3ccccc3NC2=O)cc1 (stereo unspecified)	none
Cc1oc(-c2ccc(Cl)cc2)nc1CS(=O)CC(=O)N1CCN(c2cccc(C(F)(F)F)c2)CC1 (stereo unspecified)	AID inhibitor inconclusive
N#C/C(=C\c1ccc(-c2ccc(C(=O)O)cc2)o1)c1nc2ccccc2[nH]1	none
COc1cccc(C(=O)/C(=C/c2cccnc2)c2nc3ccccc3o2)c1	none
CN(C)c1ccc(/C=N/Nc2ccccc2Cl)cc1	none
Cn1c(C(=O)N(Cc2ccccc2)Cc2ccccc2)cc2c(=O)n3ccccc3nc21	AID inhibitor inconclusive
Cc1oc(-c2ccccc2Cl)nc1CS(=O)(=O)CC(=O)NC(C)CCc1ccccc1 (stereo unspecified)	AID inhibitor 20µM
COc1cccc(C(=O)OCc2ccc(C#N)cc2)c1OC	none
O=C(O)c1cc(-n2c(/C=C\c3ccc(F)cc3)nc3ccccc3c2=O)ccc1Cl	UDG counter 89.1µM, AID inhibitor inconclusive
COc1ccc(CNC(=O)c2cnc3sc(N4CCCC4)nn3c2=O)cc1OC	none
CCOc1cc(CNc2ccc(O)cc2)cc(Br)c1OCc1ccccc1	none
Cc1nn2c(=O)cc(COC(=O)c3ccc(NC(=O)C4CCCCC4)cc3)nc2s1	AID inhibitor 45µM
CCOC(=O)C1C(=O)C=C(/C=C/c2ccco2)CC1c1ccccc1 (stereo unspecified)	none
Cc1ccc(C2=NC(c3ccccc3)=Nc3ccc(Cl)cc3N2)cc1	UDG counter inconclusive
Cc1nc(-c2ccncc2)[nH]c(=O)c1CC(=O)N(C)C(C)C(C)(C)C (stereo unspecified)	none
CC(C)(C)OC(=O)N1CCC(c2c(C(=O)N3CCC(c4ccccc4)C3)cnn2-c2cccc(Cl)c2)CC1 (stereo unspecified)	UDG counter inconclusive, AID inhibitor 40µM
CCn1cc(S(=O)(=O)c2ccc(C)cc2C)c(=O)c2cc(F)c(N3CCCC3)cc21	UDG counter inconclusive, AID inhibitor 22.4µM
CC(=O)c1ccc(NC(=O)CC2Nc3cccc4cccc(c34)NC2=O)cc1 (stereo unspecified)	UDG counter inconclusive, AID inhibitor 79.4µM
CCOc1cc(CNc2ccc(O)cc2)ccc1OCc1ccc(Cl)cc1	AID inhibitor inconclusive
CCc1noc(C)c1C(=O)Nc1ccc(C)c(C)c1	none
COc1cccc(-c2nc(CS(=O)CC(=O)N3CCN(c4cccc(C(F)(F)F)c4)CC3)c(C)o2)c1 (stereo unspecified)	AID inhibitor 45µM
Nc1nccnc1C(=O)Nc1cccc(OCc2ccccn2)c1	none
CCCCN(CCCC)CC(O)Cn1cc(/C=C/C(=O)c2ccccc2)c2ccccc21 (stereo unspecified)	AID inhibitor 31.6µM
Cc1cc(-n2c(C)nc3ccccc3c2=O)ccc1NC(=O)c1ccccc1[N+](=O)[O-]	none
COCC(=O)N1CCN(c2oc(-c3ccc(C)cc3)nc2S(=O)(=O)c2ccc(F)cc2)CC1	none
O=C(CSc1ncc(-c2ccccc2)o1)NCC1CC1	none
Cc1cccc(C)c1Nc1c(-c2ccc(Cl)s2)nc2ncccn12	UDG counter inconclusive, AID inhibitor 45µM
O=C(CC1N=C2c3ccccc3N=C(SCc3ccccc3Cl)N2C1=O)NC1CCCCC1 (stereo unspecified)	UDG counter 89µM
O=C(O)c1cc(Nc2nc(-c3ccccc3)cs2)ccc1O	AID inhibitor inconclusive

High-throughput results as filed in PubChem.
